According to PubChem BioAssay AID1159580 (chemical genetic matrix, 2015):
Hit rate of the full screen: of about 5,500 compounds, about 2,000 (36%) were called active. About 18% were inconclusive and are not listed. No stated cut-off is given here; in the data, active means normalized growth mostly below about 0.91 (no sharp cut-off); inconclusive means no clear call, values can overlap the other calls; inactive means mostly above about 0.92. The list shows a part of the results.

Experiment: chemical genetic growth profiling, strain panel (AID 1159580);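 further: tested at 20 µM; growth read once vehicle control cultures reached saturation at 30 °C; 1 = growth at the plate median or of vehicle wells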
Settings: S. cerevisiae deletion strains, growth OD
[1] = locus YAL013W, strain DEP1, stronger effect = lower value
[2] = locus YBR229C, strain ROT2, stronger effect = lower value
[3] = locus YDL101C, strain DUN1, stronger effect = lower value
[4] = locus YDR150W, strain NUM1, stronger effect = lower value
[5] = locus YEL061C, strain CIN8, stronger effect = lower value
[6] = locus YGR078C, strain PAC10, stronger effect = lower value
[7] = locus YGR229C, strain SMI1, stronger effect = lower value
[8] = locus YHR030C, strain SLT2, stronger effect = lower value
[9] = locus YJR043C, strain POL32, stronger effect = lower value
[10] = locus YLR039C, strain RIC1, stronger effect = lower value
[11] = locus YLR262C, strain YPT6, stronger effect = lower value
[12] = locus YNL153C, strain GIM3, stronger effect = lower value
[13] = locus YPL055C, strain LGE1, stronger effect = lower value
[14] = locus YPL241C, strain CIN2, stronger effect = lower value

Measured: normalized growth

O=c1cc(CO)occ1O
inactive: [1] 1.02 | locus YBR021W, strain FUR4, stronger effect = lower value 1 | [2] 1 | locus YCL029C, strain bik1, stronger effect = lower value 1.02 | locus YDL035C, strain GPR1, stronger effect = lower value 1.03 | locus YDL074C, strain BRE1, stronger effect = lower value 1.03 | [3] 1 | locus YDL134C, strain PPH21, stronger effect = lower value 1.01 | locus YDL185W, strain tfp1, stronger effect = lower value 1.03 | locus YDL192W, strain arf1, stronger effect = lower value 1.02 | locus YDR101C, strain arx1, stronger effect = lower value 1.03 | [4] 1.01 | locus YDR162C, strain NBP2, stronger effect = lower value 1.04 | locus YDR318W, strain mcm21, stronger effect = lower value 1.02 | locus YDR388W, stronger effect = lower value 1.02 | locus YDR502C, strain sam2, stronger effect = lower value 1.03 | [5] 1 | locus YER110C, stronger effect = lower value 1.04 | locus YER155C, strain BEM2, stronger effect = lower value 1 | locus YER167W, strain BCK2, stronger effect = lower value 1.01 | locus YGL078C, strain dbp3, stronger effect = lower value 1.03 | locus YGL086W, strain mad1, stronger effect = lower value 1 | locus YGL248W, strain PDE1, stronger effect = lower value 1 | [6] 1.01 | locus YGR135W, strain pre9, stronger effect = lower value 1.05 | [7] 1.01 | locus YGR252W, strain gcn5, stronger effect = lower value 1.05 | [8] 1 | locus YHR079C, strain IRE1 (second series), stronger effect = lower value 1.03 | locus YHR094C, strain hxt1, stronger effect = lower value 1.02 | locus YHR129C, strain ARP1, stronger effect = lower value 1.01 | locus YHR200W, strain rpn10, stronger effect = lower value 1.03 | locus YIL066C, strain RNR3, stronger effect = lower value 1.01 | locus YIL073C, strain SPO22, stronger effect = lower value 1.15 | locus YIL125W, strain kgd1, stronger effect = lower value 1.02 | locus YIR030C, strain dcg1, stronger effect = lower value 1.02 | locus YJL095W, strain BCK1, stronger effect = lower value 1.02 | locus YJL134W, strain LCB3, stronger effect = lower value 1.01 | locus YJL168C, strain set2, stronger effect = lower value 1.04 | locus YJL187C, strain SWE1 (second series), stronger effect = lower value 1.01 | [9] 1.02 | locus YKL009W, strain mrt4, stronger effect = lower value 1.03 | locus YKL068W, stronger effect = lower value 1.01 | locus YKL085W, strain MDH1 (second series), stronger effect = lower value 1.01 | locus YKL085W, strain MDH1, stronger effect = lower value 1.01 | locus YKR001C, strain vps1, stronger effect = lower value 1.03 | [10] 1.04 | locus YLR058C, strain SHM2, stronger effect = lower value 1 | locus YLR102C, strain apc9, stronger effect = lower value 1.02 | [11] 1.08 | locus YLR268W, strain sec22, stronger effect = lower value 1.02 | locus YLR330W, strain CHS5, stronger effect = lower value 1 | locus YLR342W, strain FKS1 (second series), stronger effect = lower value 1.04 | locus YLR371W, strain rom2, stronger effect = lower value 1.04 | locus YLR418C, strain cdc73, stronger effect = lower value 1.06 | locus YML016C, strain PPZ1, stronger effect = lower value 1 | locus YML032C, strain rad52, stronger effect = lower value 1.04 | locus YML124C, strain tub3, stronger effect = lower value 1.02 | locus YMR078C, strain ctf18, stronger effect = lower value 1.03 | locus YMR223W, strain ubp8, stronger effect = lower value 1.06 | locus YMR307W, strain GAS1, stronger effect = lower value 1.07 | locus YNL067W, strain RPL9B, stronger effect = lower value 1.03 | [12] 1.01 | locus YNL233W, strain BNI4, stronger effect = lower value 1.01 | locus YNL250W, strain rad50, stronger effect = lower value 1.05 | locus YNL271C, strain bni1, stronger effect = lower value 1.02 | locus YNL298W, strain CLA4, stronger effect = lower value 1.04 | locus YNL307C, strain MCK1, stronger effect = lower value 1.03 | locus YNR052C, strain pop2, stronger effect = lower value 1.01 | locus YOL012C, strain htz1 1.34 | locus YOL147C, strain pex11, stronger effect = lower value 1.03 | locus YOR061W, strain CKA2, stronger effect = lower value 1.01 | locus YOR069W, strain VPS5, stronger effect = lower value 1 | locus YOR136W, strain idh2, stronger effect = lower value 1.02 | locus YOR144C, strain elg1, stronger effect = lower value 1.03 | locus YOR184W, strain ser1, stronger effect = lower value 1.04 | locus YOR316C, strain cot1, stronger effect = lower value 1.01 | [13] 1.02 | [14] 1.01 | locus YPR119W, strain clb2, stronger effect = lower value 1.03 | locus YPR141C, strain kar3, stronger effect = lower value 1.01 | locus YPR163C, strain tif3, stronger effect = lower value 1.04 | locus YPR167C, strain met16, stronger effect = lower value 1.02 | strain wtn01, stronger effect = lower value 1.01

CCOC(=O)NC(=O)c1cn(Cc2cccs2)c(=O)[nH]c1=O
inactive: [1] 0.999 | [2] 1.02 | [3] 1 | [4] 1.02 | [5] 0.996 | [6] 0.993 | [7] 0.998 | [8] 1 | locus YHR087W, strain rtc3, stronger effect = lower value 1.01 | locus YJL187C, strain SWE1, stronger effect = lower value 1.01 | [9] 0.988 | locus YJR075W, strain HOC1, stronger effect = lower value 1.01 | [10] 1.01 | locus YLR058C, strain SHM2 (second series), stronger effect = lower value 1.01 | locus YLR085C, strain ARP6, stronger effect = lower value 1.03 | [11] 0.999 | locus YML094W, strain GIM5, stronger effect = lower value 1.01 | locus YMR219W, strain ESC1, stronger effect = lower value 1.01 | locus YMR263W, strain SAP30, stronger effect = lower value 1.01 | locus YNL128W, strain TEP1, stronger effect = lower value 0.984 | [12] 0.983 | locus YNL298W, strain CLA4 (second series), stronger effect = lower value 1.02 | locus YNL322C, strain KRE1, stronger effect = lower value 1 | locus YNR030W, strain Alg12, stronger effect = lower value 1.01 | locus YOL006C, strain TOP1, stronger effect = lower value 0.997 | [13] 1.06 | [14] 1.02 | locus YPR135W, strain CTF4, stronger effect = lower value 0.96
